According to PubChem BioAssay AID1345085 (National Center for Advancing Translational Sciences (NCATS), 2018):
Inconclusive results are not listed. Active and inactive are the calls of the source. Calls follow the shape of the dose curve; as a rule, active = well fitted cell-killing curve with a large enough effect; inconclusive = small, poorly fitted or top-dose-only effect, or effect the other way; inactive = no such curve, though single readings can be large or run the other way.

system: PA-1; experiment: Confirmatory qHTS for gynecologic anti-cancer compounds from libraries of approved drugs and bioactive compounds; conditions: gynecologic cancer cell panel viability, ATPlite luminescence, 48 h; series mostly up to 57.6 µM; activity change, negative = viability loss: at the top concentration; also: nearly all actives have a fitted effect of over 55% in size
Outline: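 1,000 cells/well; 16 h pre-incubation 37 C, 5% CO2; pin-transferred cpd in DMSO, 11 conc (1:3), 57.5 uM–0.977 nM; 48 h; ATPlite, 15 min RT; luminescence → IC50.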
% is scaled to controls: 0 for no effect and ±100 for the full control effect; potency is read from the fitted curve at half-maximal effect.

| SMILES | Potency | activity change, negative = viability loss |
| --- | --- | --- |
| C[C@H]1CCC/C=C/C2C[C@H](O)C[C@H]2[C@H](O)/C=C/C(=O)O1 (stereo partly drawn) | 0.172 µM (active) |  |
| Cc1sc2c(c1C)C(c1ccc(Cl)cc1)=NC(CC(=O)OC(C)(C)C)c1nnc(C)n1-2 (stereo not drawn) | 1.53 µM (active) |  |
| C=C(C)[C@H]1Cc2c(ccc3c2O[C@@H]2COc4cc(OC)c(OC)cc4[C@@H]2C3=O)O1 | 0.0273 µM (active) |  |
| O=C(O)Cc1ccccc1 |  | 11.7% (inactive) |
| CCOc1ccccc1-n1c(C(C)N2CCN(C(=O)COc3ccc(Cl)cc3)CC2)nc2ccccc2c1=O (stereo not drawn) | 13.7 µM (active) |  |
| C[C@]12CC[C@H]3[C@@H](CCC4=CC(=O)CC[C@@H]43)[C@@H]1CC[C@@H]2OC(=O)CCc1ccccc1 |  | -4.23% (inactive) |
| C/C=C(/C)C(=O)O[C@H]1C(C)=C2[C@H]([C@@H]1OC(=O)CCCCCCC)[C@@](C)(OC(C)=O)C[C@H](OC(=O)CCC)[C@@]1(O)[C@H]2OC(=O)[C@@]1(C)O | 0.0485 µM (active) |  |
| CCNC(=O)C[C@@H]1N=C(c2ccc(Cl)cc2)c2cc(OC)ccc2-n2c(C)nnc21 | 4.32 µM (active) |  |
